Screens (PubChem BioAssay)
Mcl1 Bid PPI: Mcl-1/Bid interaction inhibition | TR-FRET Mcl-1/Bid-Dy647 peptide binding, 1536-well | inhibition, % at 21.7 µM | Q07820 | 220,000 tested, 0.97% active;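 active means compounds that cut the binding signal by more than half at the single screening dose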;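 further: His-tagged Mcl-1 with europium anti-His antibody binding Bid BH3 peptide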
Target sequence (Q07820 whole entry, looked up): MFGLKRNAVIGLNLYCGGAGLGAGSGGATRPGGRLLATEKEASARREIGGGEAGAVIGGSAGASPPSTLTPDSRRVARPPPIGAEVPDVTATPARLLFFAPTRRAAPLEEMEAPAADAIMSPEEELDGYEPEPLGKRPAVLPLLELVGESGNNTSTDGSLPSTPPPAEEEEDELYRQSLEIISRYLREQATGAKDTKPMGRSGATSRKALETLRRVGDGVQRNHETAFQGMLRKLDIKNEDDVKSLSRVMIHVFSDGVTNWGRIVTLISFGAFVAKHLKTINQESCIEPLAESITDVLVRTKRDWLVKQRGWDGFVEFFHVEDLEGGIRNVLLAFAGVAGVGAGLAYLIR
MCL1-BIM inh: MCL1-BIM-BH3 interaction inhibition (human); Q07820; GST-MCL1 / FITC-Bim-BH3 fluorescence polarization; inhibition, % at 10.9 µM; 320,000 tested, 0.68% active;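 active means inhibition above the mean inhibition of all tested compounds plus 3 SD, set per campaign, cut at about 40% in these data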;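 further: higher means more loss of mP so more displacement of Bim peptide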
GLD-1 TGE inh: GLD-1-TGE RNA interaction inhibition (C. elegans) | Q17339 | purified GLD-1 + fluorescein TGE RNA, fluorescence polarization | inhibition, % at 5.96 µM | 320,000 tested, 0.44% active | AID 2280;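 active means percent inhibition above a per-plate cutoff, the plate mean of test compounds plus 3 SD, cut at about 30% in these data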
Mcl1-Noxa inh: Mcl-1/Noxa interaction inhibition; Q07820; TR-FRET Mcl-1/Noxa peptide binding, 2 h; inhibition, % at 21.7 µM; 220,000 tested, 1.5% active;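 active means compounds that cut the protein-peptide binding signal by more than 50% relative to plate controls in a single-dose test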;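 further: His-tagged Mcl-1 with rhodamine Noxa BH3 peptide and terbium anti-His antibody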
BCLXL inh: blocks human Bcl-xL binding to Bim BH3 peptide | GST-Bcl-xL / FITC-Bim BH3 peptide fluorescence polarization | AID 2129 | inhibition, % at 10.9 µM | 320,000 tested, 0.7% active;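 active means inhibition above the mean of all tested compounds plus 3 SD, cutoff set per campaign, cut at about 30% in these data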;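 further: inhibitors lower millipolarization by displacing the labeled peptide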
Target sequence (Q07817 whole entry, looked up): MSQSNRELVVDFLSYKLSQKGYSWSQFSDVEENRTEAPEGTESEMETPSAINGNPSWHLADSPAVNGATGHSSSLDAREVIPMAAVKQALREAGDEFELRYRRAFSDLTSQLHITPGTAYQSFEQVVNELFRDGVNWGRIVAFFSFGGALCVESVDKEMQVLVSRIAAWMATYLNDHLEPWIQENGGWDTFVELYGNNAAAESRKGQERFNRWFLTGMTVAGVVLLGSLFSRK
Bim-Mcl-1: inhibitors of Bim-Mcl-1 interaction, human | inhibition, % at 10 µM | 190,000 tested, 0.1% active | Q07820 | AID 1009 | Bead-based flow cytometry, Bim peptide-Mcl-1 binding; in the data active means inhibition above about 40%
Bcl-xL conf: Bcl-xL (human) inhibition, MCL1 counter-screen confirmation; GST-Bcl-xL / FITC-Bim BH3 peptide FP binding; 1,700 tested, 54% active; shares compounds with MCL1-BIM inh; inhibition, % at 10.9 µM;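 active means inhibition above a cutoff equal to the mean inhibition of all tested compounds plus 3 SD, cut at about 30% in these data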
MCL1 BIM confirm: MCL1-BIM-BH3 interaction inhibition, confirmation; shares compounds with MCL1-BIM inh; GST-MCL1 / FITC-Bim-BH3 fluorescence polarization; inhibition, % at 10.9 µM; 1,700 tested, 61% active; AID 2168;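 active means inhibition above the average of all tested compounds plus 3 SD, cut at about 40% in these data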
Large screens that a line does not name were inactive (follow-up assays come after a bar, where shown). Shown are actives, neighbours in structure and some others; about 2.3% of the full set was active somewhere.

O=C(N/N=C/c1ccco1)c1cccc(N2CCCC2=O)c1	none
O=C(CSc1nc2nn(-c3ccccc3)c(=O)c-2c2n1CCCCC2)c1ccc(O)c(O)c1	MCL1-BIM inh 77 (no result: Mcl1 Bid PPI, Mcl1-Noxa inh, Bim-Mcl-1) | Bcl-xL conf 33 | MCL1 BIM confirm 82
O=C(/C=C/c1ccc(Br)o1)OCc1nc2ccsc2c(=O)[nH]1	MCL1-BIM inh 49 (no result: Mcl1 Bid PPI, Mcl1-Noxa inh, Bim-Mcl-1) | Bcl-xL conf 37 | MCL1 BIM confirm 87
COc1cc(OC)c(NC(=O)CCCn2c(=O)oc3ccccc32)cc1Cl	none
Cc1nc(C)c(C(=O)OCC(=O)NCc2ccccc2Cl)s1	none (no result: Mcl1 Bid PPI, MCL1-BIM inh, Mcl1-Noxa inh, BCLXL inh, Bim-Mcl-1)
Nc1nnnn1/N=C/c1cc(Cl)cc(Cl)c1O	MCL1-BIM inh 133, GLD-1 TGE inh 78, BCLXL inh 109 (no result: Mcl1 Bid PPI, Mcl1-Noxa inh, Bim-Mcl-1) | Bcl-xL conf 134 | MCL1 BIM confirm 148
O=C(COc1ccc2ccccc2c1)NNC(=O)c1ccc([N+](=O)[O-])cc1	Mcl1-Noxa inh 82
CS(=O)(=O)Nc1nc2n(n1)C(c1ccccc1)C=C(c1ccc(Br)cc1)N2 (stereo unspecified)	MCL1-BIM inh 181, GLD-1 TGE inh 157, BCLXL inh 157 | Bcl-xL conf 134 | MCL1 BIM confirm 164
COCCN1CC(C(=O)N2CCC(Oc3ccccc3OC)CC2)CCC1=O (stereo unspecified)	none (no result: Mcl1 Bid PPI, Mcl1-Noxa inh, Bim-Mcl-1)
Cc1ccc(Nc2nc(C)cc(C)c2C(N)=O)c(C)c1	none (no result: Mcl1 Bid PPI, Mcl1-Noxa inh, Bim-Mcl-1)
O=C(NCc1nc2ccccc2[nH]1)C1=C[C@H](c2ccc(C(F)(F)F)cc2)C[C@H](OCCCCO)O1	none (no result: Mcl1 Bid PPI, Mcl1-Noxa inh, Bim-Mcl-1)
CCCOC(=O)c1cc(-c2ccc(/C=C3/C(=O)N(C)C(=O)C(C#N)=C3C)o2)ccc1Cl	none (no result: Mcl1 Bid PPI, Mcl1-Noxa inh, Bim-Mcl-1)
CCOc1ccc(C2OC34CCCCC3C(C#N)(C#N)C2(C#N)C(=N)O4)cc1OC (stereo unspecified)	MCL1-BIM inh 167, GLD-1 TGE inh 130, BCLXL inh 143 | Bcl-xL conf 107 | MCL1 BIM confirm 133
CC1=CC(C)(C)Nc2ccc(OC(=O)CN3C(=O)c4cccc5cccc(c45)C3=O)cc21	BCLXL inh 36
Cc1ccc(C)n1Cc1ccc(C(=O)O)cc1	MCL1-BIM inh 92, Mcl1-Noxa inh 62, BCLXL inh 41 | Bcl-xL conf 36 | MCL1 BIM confirm 110
O=C1CN(C(=O)NCCC(=O)NC2CCCCC2)c2ccccc2N1	MCL1-BIM inh 69 (no result: Mcl1 Bid PPI, Mcl1-Noxa inh, Bim-Mcl-1) | Bcl-xL conf inactive | MCL1 BIM confirm inactive
COCC(=O)Nc1ccc([N+](=O)[O-])cc1OC	none
CCc1ccc(N2CC(C(=O)OCc3nc4ccsc4c(=O)[nH]3)CC2=O)cc1 (stereo unspecified)	MCL1-BIM inh 41 (no result: Mcl1 Bid PPI, Mcl1-Noxa inh, Bim-Mcl-1) | Bcl-xL conf 33 | MCL1 BIM confirm 49
N#Cc1ccccc1NC(=O)COC(=O)CN1C(=O)C2CCCCC2C1=O (stereo unspecified)	none (no result: Mcl1 Bid PPI, MCL1-BIM inh, Mcl1-Noxa inh, BCLXL inh, Bim-Mcl-1)
CS(=O)(=O)c1ccccc1-c1nnc(NC(=O)c2cccc(N3C(=O)CCC3=O)c2)o1	none (no result: Mcl1 Bid PPI, Mcl1-Noxa inh, Bim-Mcl-1)
CCCCc1c(C)nc2c(OC)cccc2c1SCCC(=O)O	Mcl1-Noxa inh 52
COc1ccc(C2C=C(c3ccc(Br)cc3)Nc3nc(N4C(=O)CCC4=O)nn32)cc1 (stereo unspecified)	MCL1-BIM inh 135, GLD-1 TGE inh 102, BCLXL inh 123 | Bcl-xL conf 84 | MCL1 BIM confirm 100
CC(C)OC(=O)CC(=O)c1sc2nc3c(cc2c1N)CN(C)CC3	MCL1-BIM inh 98, GLD-1 TGE inh 53, Mcl1-Noxa inh 57, BCLXL inh 84 | Bcl-xL conf 60 | MCL1 BIM confirm 72
CN1CCc2c(sc(NC(=O)c3cc(Cl)sc3Cl)c2C(N)=O)C1	MCL1-BIM inh 48 (no result: Mcl1 Bid PPI, Mcl1-Noxa inh, Bim-Mcl-1) | Bcl-xL conf inactive | MCL1 BIM confirm inactive
COc1ccc(NC(=O)CN(C)C(=O)CNC(=O)c2ccc3c(c2)OCO3)cc1	none (no result: Mcl1 Bid PPI, Mcl1-Noxa inh, Bim-Mcl-1)
COc1ccccc1CNS(=O)(=O)c1cc(C(=O)NCC2CCCO2)c(Cl)cc1Cl (stereo unspecified)	none (no result: Mcl1 Bid PPI, MCL1-BIM inh, Mcl1-Noxa inh, BCLXL inh, Bim-Mcl-1)
CCCC(=O)N1CC(=O)Nc2ccc(Br)cc2C1c1ccc(F)cc1 (stereo unspecified)	none (no result: Mcl1 Bid PPI, Mcl1-Noxa inh, Bim-Mcl-1)
Cc1[nH]nc2c1C(C(C)c1ccccc1)C(C#N)=C(N)O2 (stereo unspecified)	none
O=c1cc(-c2ccc(O)cc2)oc2c(O)c(O)c(O)c(O)c12	MCL1-BIM inh 47 (no result: Bim-Mcl-1) | Bcl-xL conf inactive | MCL1 BIM confirm 54
Cc1ccc(-c2[nH]c(=O)n3ccncc23)s1	MCL1-BIM inh 57, BCLXL inh 58 | Bcl-xL conf 66 | MCL1 BIM confirm 91
